In the library only some 1.4% were active in any assay of this set; here they are far more common.
KCNH2 3.1 block – inhibitors of human KCNH2 3.1 potassium channel isoform; activity change, % (tested at about 1.8 µM); hit rate 0.95% among 340,000; U2OS KCNH2 3.1, thallium flux FluxOr; hits give low values; AID 720553;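 active = maximum activity change below -70%; inconclusive = maximum activity change from -70% to -50%; inactive = maximum activity change above -50%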;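 note: thallium influx rate constant from kinetic fluorescence after stimulation buffer; % is set by controls: 0 for no effect and ±100 for the full control effect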
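FluxOr-based Tl+ influx in U2OS cells transduced with KCNH2 3.1 virus; rate constants normalized to DMSO controls.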
KCNH2 WT inh – blocks the wildtype human KCNH2 potassium channel; Q12809; U2OS, BacMam KCNH2, thallium flux FluxOr; hits give low values; activity change, % at 1.84 µM; hit rate 0.37% among 340,000; AID 720551;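 active = maximum activity change below -70%; inconclusive = maximum activity change between -70% and -50%; inactive = maximum activity change above -50%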; note: % is set by controls: 0 for no effect and ±100 for the full control effect
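U2OS cells transduced with wild-type KCNH2 virus are loaded with FluxOr dye for 45 min, and thallium flux is measured in kinetic reads before and after stimulation buffer. Rate constants are normalized to DMSO controls.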
EPAC1 antag – blocks human EPAC1 exchange factor | Potency, µM (doses to about 115 µM), inactives show at the highest dose activity change, negative = inhibition, most hits filed as inhibitors | hit rate 0.14% among 360,000 | AID 720709 | O95398 | EPAC1 GEF assay, Rap1b-BODIPY-GDP exchange fluorescence;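 note: potency is the fitted concentration of half-maximal effect; plate controls were vehicle for no effect and positive control for full effect; nearly all actives have a fitted effect of over 50% in size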
EPAC2 antagonist – blocks human EPAC2 exchange factor. Q8WZA2. EPAC2 GEF exchange of Rap1B-BODIPY-GDP, fluorescence. Potency, µM (highest dose often 114 µM), inactives show at the highest dose activity, negative = inhibition, usual class: inhibitors. hit rate 0.18% among 360,000. AID 720708; note: potency is the fitted concentration of half-maximal effect; % is set by controls: 0 for no effect and ±100 for the full control effect; nearly all actives have a fitted effect of over 45% in size
Target sequence (Q8WZA2 whole entry, looked up): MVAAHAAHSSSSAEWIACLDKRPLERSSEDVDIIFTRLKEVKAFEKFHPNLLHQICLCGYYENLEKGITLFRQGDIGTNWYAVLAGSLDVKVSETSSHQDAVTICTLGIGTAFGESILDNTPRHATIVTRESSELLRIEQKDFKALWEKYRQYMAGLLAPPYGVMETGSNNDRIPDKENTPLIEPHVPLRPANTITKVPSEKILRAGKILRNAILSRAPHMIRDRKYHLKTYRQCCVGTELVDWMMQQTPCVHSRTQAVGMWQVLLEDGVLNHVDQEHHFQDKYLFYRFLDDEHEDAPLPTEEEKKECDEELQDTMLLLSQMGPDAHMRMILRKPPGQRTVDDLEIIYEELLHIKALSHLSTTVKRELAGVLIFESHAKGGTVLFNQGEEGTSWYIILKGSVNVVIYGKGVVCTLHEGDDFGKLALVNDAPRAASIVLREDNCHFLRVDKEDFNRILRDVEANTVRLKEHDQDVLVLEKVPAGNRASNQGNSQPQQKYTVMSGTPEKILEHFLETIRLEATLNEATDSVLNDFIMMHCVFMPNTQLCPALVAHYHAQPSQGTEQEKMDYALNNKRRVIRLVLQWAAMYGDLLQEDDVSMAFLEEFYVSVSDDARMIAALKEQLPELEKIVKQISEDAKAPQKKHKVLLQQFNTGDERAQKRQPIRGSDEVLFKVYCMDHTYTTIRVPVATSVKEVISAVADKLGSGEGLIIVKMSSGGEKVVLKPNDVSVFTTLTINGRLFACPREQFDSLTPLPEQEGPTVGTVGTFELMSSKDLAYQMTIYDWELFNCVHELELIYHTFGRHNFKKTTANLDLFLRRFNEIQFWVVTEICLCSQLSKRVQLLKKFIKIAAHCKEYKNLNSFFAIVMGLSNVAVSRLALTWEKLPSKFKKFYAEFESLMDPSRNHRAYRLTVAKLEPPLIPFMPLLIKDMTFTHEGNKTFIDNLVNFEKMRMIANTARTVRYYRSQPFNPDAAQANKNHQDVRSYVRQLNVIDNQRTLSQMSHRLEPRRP
EPAC1 agonist – EPAC1 (human) agonism; O95398; EPAC1 agonist qHTS, biochemical assay; response scale: 100% = response to 6.5 mM cAMP; Potency, µM (titrated, usually from 154 µM), inactives show at the highest dose activation, hits mostly activators; hit rate 0.073% among 360,000; note: potency is the fitted concentration of half-maximal effect; nearly all actives have a fitted effect of over 60% in size
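Nucleotide exchange assay: 100 nM EPAC1 with 250 nM Rap1B loaded with BODIPY-GDP and 50 uM GDP, room temperature. Fluorescence (480/540 nm) read every 5 min for 30 min; signal change normalized to 6.5 mM cAMP as full agonist.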
EPAC2 ag – activates human EPAC2 exchange factor; Q8WZA2; Potency, µM (series often up to 154 µM), without a hit: at the highest dose activation, actives largely listed as activators; hit rate 0.079% among 360,000; EPAC2 activation, biochemical qHTS; response scale: 100% = 6.5 mM cAMP response; note: potency is the fitted concentration of half-maximal effect; nearly all actives have a fitted effect of over 50% in size
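Readout is BODIPY fluorescence (480 nm excitation, 540 nm emission), which falls as labeled GDP is exchanged off Rap1B. EPAC2 at 100 nM acted on 250 nM RAP1B-BODIPY-GDP with 50 uM GDP present.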
Starred values were filed as active, the others as inactive; ? = inconclusive; . = no result given. Unless noted, calls come from the whole dose curve; as a rule, active = well fitted curve in the direction sought with a large enough effect; inconclusive = small, poorly fitted or top-dose-only effect, or another doubt; inactive = no such curve, though single readings can be large; an effect the other way counts as inactive or inconclusive.

SMILES	KCNH2 3.1 block	KCNH2 WT inh	EPAC1 antag	EPAC2 antagonist	EPAC1 agonist	EPAC2 ag
CSc1ccc(C(=O)C2CCCN(Cc3cccnc3)C2)cc1 (stereo unspecified)	0.2	0.3	-11.6%	10.6%	-5.4%	17.8%
CCOP(=O)(OCC)C(Cc1ccc(OC)c(OC)c1)N=C(c1ccccc1)c1ccccc1 (stereo unspecified)	.	.	-19.4%	?	-19.7%	-1.2%
CCOC(=O)c1cccc(C2=C(CNC(=O)c3ocnc3C)[C@H]3CC[C@@H](C2)N3Cc2ccccc2)c1	-38.1	4.5	-20.2%	-5.9%	1.5%	-0.3%
O=C1NC(=S)NC(=O)C1Cc1ccccc1O	7.2	-10.9	-2.5%	8.7%	7.1%	6.8%
O=C(NCC1=C(c2cccc3ccccc23)C[C@@H]2CC[C@H]1N2Cc1ccco1)c1ccc([N+](=O)[O-])cc1	-93.3*	-24.1	-17.3%	-1.2%	-7.7%	20.8%
O=C1NC(=O)N(Cc2ccco2)C(=O)/C1=C/C=C/c1ccco1	25.0	-0.8	56.2µM*	-0.8%	13.3%	-6.2%
Cc1ccc(C(=O)N[C@@H](C)CN2C3=NC[C@H](Cc4ccccc4)N3C[C@H]2Cc2ccc(O)cc2)cc1Br	-11.7	-84.8*	-19.5%	5.7%	-13.3%	4.3%
Cc1cccc(NP(=O)(Oc2ccccc2)Oc2ccccc2)c1C	-7.2	-242.2*	-1.6%	0.0%	-6.9%	16.1%
COC(=O)C1=C(c2cccc(OC)c2OC)C[C@@H]2CC[C@H]1N2C(=O)NCc1ccc(F)cc1	-126.4*	-1.2	-23.4%	-3.3%	-3.4%	-4.7%
Cc1ccc(N2C(=O)NC(=O)/C(=C\c3cc(C)n(-c4cc(C(=O)O)cc(C(=O)O)c4)c3C)C2=O)cc1	-3.5	-97.3*	-21.2%	-23.2%	-5.7%	13.6%
Cc1nc(-c2cccc(NC(=O)c3ccc(Cl)c(S(=O)(=O)N4CCCC4)c3)c2)cs1	13.1	4.2	10.2%	29.1%	-16.6%	13.6%
CC1(C)c2[nH]c3ccccc3c2C[C@H]2C(=O)N(Cc3ccccc3F)C(=O)N21	.	.	-21.8%	?	-4.3%	12.1%
O=C(CN1CC=C(c2ccccc2)CC1)NC(=O)NCc1ccco1	-90.3*	-8.2	-10.8%	1.6%	-5.2%	3.3%
COc1ccc(N2C(=O)/C(=C/c3ccc(C)o3)C(=O)NC2=S)cc1	-13.5	4.6	?	11.6%	5.8%	8.0%
CCOC(=O)C1(CCOc2ccccc2)CCN(C2Cc3ccccc3C2)CC1	-121.1*	-10.8	-5.4%	-10.9%	2.3%	5.0%
Cc1nc2c(=O)n(C)c(=O)nc-2n(C)n1	.	-4.3	100µM*	?	-1.2%	?
O=c1oc(Cl)c(Cl)c2ccccc12	2.4	-10.0	?	13.9%	-22.5%	-6.5%
CCOC(=O)c1cccc(C2=C(CNC(=O)c3nccs3)[C@H]3CC[C@@H](C2)N3Cc2ccccc2)c1	-84.5*	18.3	-5.5%	-0.7%	-2.2%	14.2%
Cc1ccc([C@@H]2CC(=O)[C@@H]3CN(S(=O)(=O)c4ccccc4C)[C@H](c4ccc(Cl)cc4)C[C@@H]3N2S(=O)(=O)c2ccc(C)cc2)cc1	-0.2	-2.0	-1.3%	5.6%	6.7%	12.1%
Cn1c(O)c(/C=C/C=Nc2ccccc2)c(=O)n(C)c1=O	0.8	-87.7*	28.2%	6.6%	3.1%	-0.8%
O=S(=O)(c1ccc(Cl)cc1)N1CCC(n2cnc3cc(C(F)(F)F)ccc32)CC1	-82.7*	-40.7	?	-17.9%	3.8%	-2.8%
CC(C)N1CCN(Cc2cccc([N+](=O)[O-])c2)CC1	3.2	-0.1	0.0%	2.0%	-3.9%	13.6%
CC(C)c1ccc(C(c2c(O)c3ccccc3oc2=O)c2c(O)c3ccccc3oc2=O)cc1	1.5	-29.7	?	44.7µM*	-7.3%	1.1%
Cc1c(C(c2ccc(F)cc2)c2c(O)c3ccccc3oc2=O)c(=O)n(-c2ccccc2)n1C (stereo unspecified)	3.8	20.1	-28.1%	9.8%	4.2%	4.0%
COC(=O)C1=C(C(=O)OC)SC2(S1)C(C(=O)OC)=C(C(=O)OC)Sc1c2ssc1=O	-30.9	-14.5	-6.2%	9.0%	-7.4%	-4.9%
SMILES	KCNH2 3.1 block	KCNH2 WT inh	EPAC1 antag	EPAC2 antagonist	EPAC1 agonist	EPAC2 ag
O=P(Nc1ccccc1)(Oc1ccccc1)Oc1ccccc1	7.3	28.5	-17.2%	?	-7.4%	2.2%
CC[C@H](C)/C=C(C)/C=C/C1=CC2=C(Cl)C(=O)[C@@](C)(OC(C)=O)C(=O)C2=CO1	-0.2	-3.1	35.5µM*	3.55µM*	6.9%	7.6%
CCN(CC)c1ccc(N=Cc2c(O)n(CCc3ccc(OC)c(OC)c3)c(=O)[nH]c2=O)cc1	-32.9	1.3	-18.9%	4.0%	16.4%	100µM*
CC(C)CCOP(=O)(c1ccc(N(C)C)cc1)C(O)c1ccc(Cl)cc1Cl (stereo unspecified)	-10.9	-10.9	-22.6%	35.5µM*	1.8%	5.0%
COc1ccc(-c2oc(=O)n(C)c2-c2ccc(OC)cc2)cc1	1.8	1.8	-23.9%	?	15.7%	11.0%
COC(=O)C1=C(c2ccc(C(C)=O)cc2)C[C@@H]2CC[C@H]1N2C(=O)N1CCCC1	-89.8*	2.1	-1.5%	-3.8%	2.4%	15.7%
COC(=O)C(O)(c1ccc(N=Cc2ccccc2O)c(C)c1)C(F)(F)F (stereo unspecified)	5.2	-112.9*	-9.3%	5.0%	-11.4%	0.4%
CCOC(=O)C1(CCOc2ccccc2)CCN(C(C)CSC)CC1 (stereo unspecified)	-10.4	16.7	-5.4%	2.2%	-17.0%	2.3%
CCC(=Nc1ccc2c(c1)CCC2)c1c(O)n(-c2ccc(OC)cc2)c(=O)[nH]c1=O	3.9	-104.3*	-13.4%	8.0%	5.7%	4.2%
CC(C)C[C@H]1COc2cc(N3CCN(C)CC3)ccc2S(=O)(=O)N1	.	.	-13.1%	1.9%	3.4%	11.5%
Cc1ccccc1N(CC(=O)NC1CCCC1)C(=O)c1csnn1	11.4	2.3	?	0.6%	-3.5%	3.8%
CCN(CC)c1ccc(CN2CC=C(c3ccc(F)cc3)CC2)cc1	-23.8	29.5	-11.3%	9.4%	12.1%	14.9%

High-throughput results: PubChem BioAssay, National Center for Advancing Translational Sciences (NCATS)
